Data on one compound can be found in PubChem BioAssay (NCATS).

For assay [1], the target named is Lysosomal acid glucosylceramidase (Homo sapiens) (UniProt P04062). Briefly: Glucocerebrosidase-p2 (AID 348; in the data active = potency below about 10 µM; note: potency is the fitted concentration of half-maximal effect). The following applies: purified GBA, blue fluorogenic substrate, 40 min. In outline: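 Compounds titrated from 0.6 nM upwards against 0.2 nM enzyme in pH 5.9 citric acid/KH2PO4, taurocholate, tween-20; blue fluorogenic substrate 80 uM, 40 min room temperature, stopped and read Ex 365/Em 440 for AC50.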
Sequence of Lysosomal acid glucosylceramidase (Homo sapiens) (P04062 whole entry, looked up): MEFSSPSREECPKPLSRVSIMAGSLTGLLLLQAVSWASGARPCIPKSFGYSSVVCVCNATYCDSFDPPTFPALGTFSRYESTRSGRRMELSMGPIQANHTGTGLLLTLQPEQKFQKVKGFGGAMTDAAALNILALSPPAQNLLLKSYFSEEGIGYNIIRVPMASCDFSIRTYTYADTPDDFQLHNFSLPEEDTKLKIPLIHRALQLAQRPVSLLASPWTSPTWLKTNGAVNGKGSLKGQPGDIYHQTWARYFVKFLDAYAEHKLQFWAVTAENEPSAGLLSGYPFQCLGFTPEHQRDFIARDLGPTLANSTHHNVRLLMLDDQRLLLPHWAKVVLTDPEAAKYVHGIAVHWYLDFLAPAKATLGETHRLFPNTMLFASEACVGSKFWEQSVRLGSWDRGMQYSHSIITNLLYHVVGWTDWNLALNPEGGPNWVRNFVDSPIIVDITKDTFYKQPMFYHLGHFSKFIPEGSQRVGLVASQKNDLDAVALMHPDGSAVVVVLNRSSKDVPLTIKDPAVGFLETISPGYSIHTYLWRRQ

The target of assay [2] is Cytochrome P450 1A2 (Homo sapiens) (UniProt P05177). Briefly: p450-cyp1a2 (AID 410; calls by dose curve; note: potency is the fitted concentration of half-maximal effect). The following applies: recombinant CYP1A2, luciferin-ME demethylation, luminescence; series mostly up to 11.4 µM. In outline: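 Luminescent readout of luciferin formed from Luciferin-ME by human CYP1A2; data normalized against complete inhibition by 57 uM furafylline. Enzyme 20nM, substrate 100uM at Km, 100mM KPO4 buffer, 60 min reaction at room temperature.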
Sequence of Cytochrome P450 1A2 (Homo sapiens) (P05177 whole entry, looked up): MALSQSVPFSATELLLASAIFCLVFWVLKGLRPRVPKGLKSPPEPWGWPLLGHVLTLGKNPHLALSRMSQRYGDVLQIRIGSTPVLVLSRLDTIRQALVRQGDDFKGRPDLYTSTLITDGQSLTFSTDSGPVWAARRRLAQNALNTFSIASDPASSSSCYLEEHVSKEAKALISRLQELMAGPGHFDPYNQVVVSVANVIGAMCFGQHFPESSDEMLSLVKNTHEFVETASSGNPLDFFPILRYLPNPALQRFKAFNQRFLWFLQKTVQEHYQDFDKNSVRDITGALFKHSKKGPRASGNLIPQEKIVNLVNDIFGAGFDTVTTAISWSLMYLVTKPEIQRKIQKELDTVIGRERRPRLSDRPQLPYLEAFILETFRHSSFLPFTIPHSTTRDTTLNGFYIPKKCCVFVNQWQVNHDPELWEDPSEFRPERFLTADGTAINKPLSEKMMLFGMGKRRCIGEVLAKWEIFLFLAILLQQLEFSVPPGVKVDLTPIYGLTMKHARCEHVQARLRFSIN

Assay [3] is described as follows: NFAT Signaling Pathway (AID 444).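 Note: carbachol stimulus at about its EC50 of 1 µM final; % is set by controls: 0 for no effect and ±100 for the full control effect.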 The conditions noted are these: Jurkat NFAT-bla M1, carbachol, beta-lactamase ratio, 5 h; at 7.69 µM (top of the series) unless noted. The procedure, abridged: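 Jurkat cells carrying an NFAT-driven β-lactamase reporter and co-transfected muscarinic M1 receptor were treated with compound plus carbachol (1 uM final, an EC50 level) for 5 h at 37 °C. CCF4 loading followed for 1 h at RT; 460/530 nm ratio gave %activity.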

The nature of assay [4]: Stat Signaling Pathway (AID 446).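 Note: ME-180 cervical cancer cells given 40 pM IL-6 alongside compound; SIE-controlled beta-lactamase reporter measured as 460/530 nm FRET emission ratio; % is set by controls: 0 for no effect and ±100 for the full control effect.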 The following applies: ME-180 SIE beta-lactamase reporter, IL-6 stimulated, 5 h; at 7.69 µM (top of the series) unless noted. In outline: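 ME-180 cells carrying a SIE-driven beta-lactamase reporter are stimulated with 40 pM IL-6 for 5 h at 37C in the presence of compound. The 460/530 nm FRET substrate ratio is read after 2.5 h at RT. Data are normalised to 300 pM IL-6 and to 125 nM JAK inhibitor controls.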

Assay [5] concerns the target Glucocorticoid receptor (Homo sapiens) (UniProt P04150). In words: GR-GFP Redistribution (AID 450;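 active = compounds whose dose series gives a full or clear partial fitted curve of increased nuclear translocation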; note: potency is the fitted concentration of half-maximal effect). The conditions noted are these: U2OS GR-GFP nuclear translocation, laser cytometry, 2 h.
For assay [6] the target is unchanged. In words: GR-EFC Redistribution (AID 451; calls by dose curve; note: potency is the fitted concentration of half-maximal effect). The following applies: CHO-K1 GR-EFC translocation, beta-gal luminescence, 2 h. The procedure, abridged: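 CHO-K1 cells stably expressing nuclear-localized β-gal enzyme acceptor and GR fused C-terminally to the enzyme donor fragment; ligand-driven nuclear translocation restores β-gal by complementation. Compounds titrated up to 46 uM final, 2 h at 37 °C; luminescence read.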

Assay [7] has as its target Mitogen-activated protein kinase 10 (Mus musculus) (UniProt Q61831). Briefly: JNK3 AlphaScreen Assay (AID 530).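 Note: kinase came from lysate of stimulated human HepG2 cells; signal reports phosphorylation of biotinylated GST-cJun 1-79 at Ser73 with 10 µM ATP; % is set by controls: 0 for no effect and ±100 for the full control effect.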 The following applies: JNK3 lysate, c-Jun phosphorylation; series mostly up to 11.4 µM. In outline:
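Inhibitors reduce antibody binding to phosphorylated biotin-cJun, lowering AlphaScreen luminescence. Lysates from HepG2 cells pre-activated by IL-1beta plus TNF-alpha supplied JNK3; compounds were titrated.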

For assay [8], the target named is 3',5'-cyclic-AMP phosphodiesterase 4B (Homo sapiens) (UniProt Q07343). In words: qHTS Assay for Inhibitors of PDE-IV (AID 607; active = well fitted activation curve with a large enough effect in the main read-out, with a control signal flat, not every such curve was filed as active; note: % of control where 0% means no effect). The following applies: HEK293 ACTOne CNG channel cells, membrane potential fluorescence; series mostly up to 22.9 µM. The procedure, abridged:
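HEK293 ACTOne cells with CNG channel (1000/well), endogenous PDE4; membrane potential dye, compounds up to 22.9 uM final. Fluorescence Ex 535/Em 590; RO 20-1724 (100 uM final) as reference.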

Unmarked numbers belong to inactive results. Results filed as inconclusive are left out. Activity calls are given as the source filed them. Unless noted, calls come from the whole dose curve; as a rule, active = well fitted curve in either direction with a large enough effect (not every such curve was filed as active); inconclusive = small, poorly fitted or top-dose-only effect, or another doubt; inactive = flat fitted curve, though single readings scatter.

Sequence of Glucocorticoid receptor (Homo sapiens) (P04150 whole entry, looked up, the tested form may be a part): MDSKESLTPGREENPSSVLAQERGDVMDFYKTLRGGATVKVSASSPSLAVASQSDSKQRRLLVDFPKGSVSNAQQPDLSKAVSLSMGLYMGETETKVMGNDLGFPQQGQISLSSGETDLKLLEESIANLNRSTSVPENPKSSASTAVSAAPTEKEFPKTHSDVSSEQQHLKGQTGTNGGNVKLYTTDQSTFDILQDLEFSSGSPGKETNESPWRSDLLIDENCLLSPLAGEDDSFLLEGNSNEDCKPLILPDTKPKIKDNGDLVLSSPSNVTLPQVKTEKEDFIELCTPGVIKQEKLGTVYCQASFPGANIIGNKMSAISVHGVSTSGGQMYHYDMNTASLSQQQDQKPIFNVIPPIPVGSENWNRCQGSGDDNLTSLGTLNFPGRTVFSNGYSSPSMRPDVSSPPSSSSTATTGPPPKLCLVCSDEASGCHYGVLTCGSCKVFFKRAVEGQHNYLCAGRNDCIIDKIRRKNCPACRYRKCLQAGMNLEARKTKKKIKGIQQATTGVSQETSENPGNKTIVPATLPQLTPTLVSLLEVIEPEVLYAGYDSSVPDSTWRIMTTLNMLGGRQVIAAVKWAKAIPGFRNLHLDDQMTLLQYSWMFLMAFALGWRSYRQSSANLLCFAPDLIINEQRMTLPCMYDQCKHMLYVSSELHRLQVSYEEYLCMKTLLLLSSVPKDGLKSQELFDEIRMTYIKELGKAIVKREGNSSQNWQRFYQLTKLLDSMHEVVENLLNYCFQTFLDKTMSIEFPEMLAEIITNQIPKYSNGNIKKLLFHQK
Sequence of 3',5'-cyclic-AMP phosphodiesterase 4B (Homo sapiens) (Q07343 whole entry, looked up): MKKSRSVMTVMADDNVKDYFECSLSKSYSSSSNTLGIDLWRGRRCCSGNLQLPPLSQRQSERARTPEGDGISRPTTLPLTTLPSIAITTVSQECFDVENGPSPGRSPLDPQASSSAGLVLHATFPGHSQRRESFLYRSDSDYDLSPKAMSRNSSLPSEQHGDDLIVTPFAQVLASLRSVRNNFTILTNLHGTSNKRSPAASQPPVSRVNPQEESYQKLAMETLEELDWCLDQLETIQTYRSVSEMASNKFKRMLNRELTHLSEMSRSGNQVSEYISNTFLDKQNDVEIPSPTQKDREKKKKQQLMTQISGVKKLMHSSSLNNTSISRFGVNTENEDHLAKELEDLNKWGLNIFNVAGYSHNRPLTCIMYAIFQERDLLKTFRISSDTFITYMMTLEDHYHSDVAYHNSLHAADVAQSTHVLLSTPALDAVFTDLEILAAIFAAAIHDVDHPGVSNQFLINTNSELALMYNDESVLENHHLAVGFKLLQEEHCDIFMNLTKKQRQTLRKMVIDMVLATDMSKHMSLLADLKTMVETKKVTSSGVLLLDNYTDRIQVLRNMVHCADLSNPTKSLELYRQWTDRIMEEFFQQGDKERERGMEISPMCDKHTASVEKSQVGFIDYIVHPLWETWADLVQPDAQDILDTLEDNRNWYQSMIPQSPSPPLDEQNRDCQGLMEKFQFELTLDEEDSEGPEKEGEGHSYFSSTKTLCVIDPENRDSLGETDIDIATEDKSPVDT

For `Cc1cc(Cl)nc(NC(=O)CSc2ccc(Cl)cc2)n1`, the Potency in assay [1] was more than 11.4 µM; in assay [2], 5.01 µM (active); in assay [5], more than 46 µM; in assay [6], more than 9.22 µM. Moreover, in assay [3], the activity change, negative = inhibition is 16.8%. The activity, negative = inhibition in assay [4] was 11%. In addition, the Potency entry in assay [7] and in assay [8] was “inactive” throughout.
